# Assay results published in PubChem BioAssay AID449762 (Southern Research Specialized Biocontainment Screening …, 2010).
# Screen size: about 330,000 compounds; about 1,900 (0.58%) were called active. Not shown: some 4% with an inconclusive outcome. Cut-off read from the data, not from the text of the source: inconclusive = inhibition above about 70% without an active follow-up result; inactive = below that. Not all results are given here. Entries with a potency or affinity are not part of this list.
# Assay: M. tuberculosis growth inhibition, HTS (AID 449762);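 note: bacterial growth assessed after seven days of incubation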
# Conditions: M. tuberculosis H37Rv growth inhibition, 7H9 media; at 25 µM; active compounds read high
row,SMILES,inhibition
1,CCOC(=O)C1CCCN(S(=O)(=O)c2ccc(-c3cc(C)no3)s2)C1 (configuration not stated),3.93% (inactive)
2,CCO[C@@H]1OC(C(=O)NCc2nc3ccccc3[nH]2)=C[C@H](c2ccccc2)[C@H]1CCCO,10.6% (inactive)
3,CCO[C@H]1OC(C(=O)NCc2nc3ccccc3[nH]2)=C[C@@H](c2ccccc2)[C@@H]1CCCO,-4.83% (inactive)
4,Cc1ccc(C)n1CCN1CCN(C(=O)CSc2nc3ccccc3nc2N2CCOCC2)CC1,5.46% (inactive)
5,O=C(CSc1nc2ccccc2nc1N1CCCCC1)N1CCN(c2ccccc2)CC1,-7.86% (inactive)
6,COc1ccc2[nH]c(=O)c(CN(CC3CCCO3)S(=O)(=O)c3ccccc3)cc2c1 (configuration not stated),2.57% (inactive)
7,Cc1ccccc1OCC(=O)NNC(=O)C1CCCCC1C(=O)O (configuration not stated),2.25% (inactive)
8,Cc1ccc(C)c(N(C(=O)c2nsc(Cl)c2Cl)C(C(=O)NC2CCCC2)c2ccc(O)cc2)c1 (configuration not stated),-2.81% (inactive)
9,Cc1cccc(N(C(=O)c2nsc(Cl)c2Cl)C(C(=O)NC2CCCC2)c2ccc(O)cc2)c1 (configuration not stated),-12.7% (inactive)
10,C=CCc1c(C)nn(CC(=O)O)c1-c1ccccc1,-6.59% (inactive)
11,COc1ccc(S(=O)(=O)N2CCC(C(=O)NC(c3nc4ccccc4[nH]3)C(C)C)CC2)cc1 (configuration not stated),-6.28% (inactive)
12,O=C(Nc1cc(S(=O)(=O)N2CCOCC2)ccc1N1CCCC1)C1COc2ccccc2O1 (configuration not stated),-4.41% (inactive)
13,COC(=O)/C(=C1/Oc2ccc(C(C)(C)C)cc2S1)C(F)(F)F,-1.9% (inactive)
14,COC(=O)/C(=C1/Oc2ccc(C)cc2S1)C(F)(F)F,4.4% (inactive)
15,O=S(=O)(c1ccc(Cl)c(NC(=S)Nc2cccc(O)c2)c1)N1CCOCC1,1.85% (inactive)
16,CC12CCC(=O)N1C(C(=O)N1CCN(S(=O)(=O)c3cccc(C(F)(F)F)c3)CC1)CS2 (configuration not stated),2.29% (inactive)
17,O=C(Nc1nc2ccc(Cl)cc2s1)C1CC1,7.91% (inactive)
18,CC1CC1C(=O)Nc1nc2ccc(Cl)cc2s1 (configuration not stated),16.9% (inactive)
19,O=C(Cc1nnc(NC(=O)Nc2ccc(F)cc2)s1)NCc1ccccc1,-2.08% (inactive)
20,COc1ccc(N2C(=O)CCC2=O)cc1,-16.1% (inactive)
21,CCOc1ccc(C(=O)NNC(=O)CN2C(=O)C3CC=CCC3C2=O)cc1OC (configuration not stated),3.32% (inactive)
22,CCN(C(=O)COC(=O)CNC(=O)c1sc2ccccc2c1Cl)C1CCCCC1,39.4% (inactive)
23,CN(C(=O)COC(=O)c1cc(NS(=O)(=O)c2cc([N+](=O)[O-])ccc2Cl)ccc1O)C1CCCCC1,0.85% (inactive)

row,SMILES,inhibition
1,CN(C(=O)COC(=O)c1ccc(Cl)cc1N)C1CCCCC1,-0.1% (inactive)
2,CC1CCCC(NC(=O)COC(=O)c2sc3ccccc3c2Cl)C1C (configuration not stated),-11.1% (inactive)
3,C=CCn1c(N)c(C(=O)N2CCOCC2)sc1=S,-5.77% (inactive)
4,c1ccc(CCNc2ncnc3sccc23)nc1,-8.28% (inactive)
5,Cc1ccc(N2CC(C(=O)Nc3cccc(C(=O)NC4CC4)c3)CC2=O)cc1 (configuration not stated),-1.62% (inactive)
6,C/C(=N\Nc1nncc2ccccc12)c1ccc(O)cc1,13.3% (inactive)
7,COc1ccc(CC(=O)Oc2ccccc2C)cc1,10.5% (inactive)
8,CCN(CC)c1ccc(/C=N/NC(=O)c2ccc3nc[nH]c3c2)cc1,5.47% (inactive)
9,CNC(=O)COc1coc(CN2CCN(c3ccccc3)CC2)cc1=O,-6.51% (inactive)
10,CC(NC(=O)/C(=C\c1cccc([N+](=O)[O-])c1)NC(=O)c1ccco1)C(=O)O (configuration not stated),2.24% (inactive)
11,CCOC(=O)c1c(NC(=O)c2cc(-c3cccc(O)c3)on2)sc(C(C)=O)c1C,2.98% (inactive)
12,Cc1oc2c(CN3CCCC(C)C3)c(O)ccc2c(=O)c1-c1ccccc1 (configuration not stated),0.44% (inactive)
13,CC1CCCCN1Cc1c(O)ccc2c(=O)c(-c3nc4ccccc4s3)coc12 (configuration not stated),6.43% (inactive)
14,Cc1cccc(-n2nnnc2SCC(=O)N(CC(C)C)c2c(N)n(CC(C)C)c(=O)[nH]c2=O)c1,1.22% (inactive)
15,CC(C)Cc1nc2oc3c(NCC(C)O)ncnc3c2c2c1CCCC2 (configuration not stated),2.05% (inactive)
16,CC(C)Cc1nc2oc3c(Cl)ncnc3c2c2c1CCCC2,2.35% (inactive)
17,CC(C)c1ccc(CCNC(=O)c2cccc(S(=O)(=O)N3CCN(C)CC3)c2)cc1,-4.06% (inactive)
18,O=C1CCN(CCc2ccccc2)CCN1[C@H](CSc1ccccc1)Cc1ccccc1,13.6% (inactive)
19,CCCN1CCC(=O)N([C@H](CSc2ccc(OC)cc2)Cc2ccccc2)CC1,0.11% (inactive)
20,Cc1cc(C(=O)CSc2nc(N)cc(N)n2)c(C)n1CC1CCCO1 (configuration not stated),-3.69% (inactive)
21,CCn1c(=O)c2cc(C(=O)NC(C)C)sc2c2ccccc21,-0.74% (inactive)
22,Cc1c(OCc2nn[nH]n2)ccc2c3c(c(=O)oc12)CCCC3,-3.72% (inactive)
23,COc1ccccc1OCC(=O)Nc1ccc(S(=O)(=O)N(C)c2ccccc2)cc1,-13.2% (inactive)

row,SMILES,inhibition
1,COc1ccccc1-c1cc(C(F)(F)F)nc(S(C)(=O)=O)n1,2.66% (inactive)
2,COc1nc(-c2ccccc2)cc(C(F)(F)F)n1,-3% (inactive)
3,O=C(NC(=S)Nc1ccc(CN2CCOCC2)cc1)c1cc2ccccc2o1,68.5% (inactive)
4,COc1ccc(-n2c(-c3ccc(Br)cc3)n[nH]c2=S)cc1,7.43% (inactive)
5,C=CCN(c1nc(C)cc(OC)n1)S(=O)(=O)c1ccccc1,-6.07% (inactive)
6,CC(OC(=O)/C=C/c1ccc2ccccc2n1)C(=O)Nc1ccc(S(N)(=O)=O)cc1 (configuration not stated),11.9% (inactive)
7,CC(OC(=O)/C=C/c1ccc2ccccc2n1)C(=O)N(C)c1ccccc1 (configuration not stated),-4.67% (inactive)
8,NC(=O)c1ccccc1OCC(=O)Nc1cccnc1Cl,2.44% (inactive)
9,CCCc1ccc(Oc2cc(N3CCOCC3)nc(-c3ccccc3)n2)cc1,17.9% (inactive)
10,CN(/N=C/c1cc(Br)cc(Br)c1O)c1ccccc1,3.99% (inactive)
11,O=C(O)c1cccc(N/N=C/c2cc(Br)cc(Br)c2O)c1,-15.9% (inactive)
12,Cc1ccc(C(=O)Nc2ccccc2C(=O)N2CCCCC2C)cc1 (configuration not stated),-0.75% (inactive)
13,COCC(=O)Nc1ccc(N2CCOCC2)c(S(=O)(=O)Nc2ccccc2OC)c1,1.36% (inactive)
14,CCCCCCn1c2c(c(=N)c3c1CCC3)CCC2,-4.99% (inactive)
15,CCCCn1c2c(c(=N)c3c1CCC3)CCC2,-1.93% (inactive)
16,Cc1noc(C)c1COC(=O)COc1ccc(C#N)cc1,6.51% (inactive)
17,Cc1ccc(OCC(=O)OCc2c(C)noc2C)cc1C,3.24% (inactive)
18,O=C(COC(=O)/C=C/c1ccc(F)cc1)NCC1CCCO1 (configuration not stated),6.52% (inactive)
19,COc1ccc(/C=C/C(=O)OCC(=O)NCC2CCCO2)cc1 (configuration not stated),2.24% (inactive)
20,Cc1noc(C)c1CSc1nnc(-c2ccccc2)n1N,6.07% (inactive)
21,CCOC(=O)Nc1ccc(C)cc1Br,-1.99% (inactive)
22,CCc1cc(C(=O)Nc2ccccc2)cs1,-4.05% (inactive)
23,COc1ccc(NC(=O)c2nc[nH]c2C(=O)N(C)Cc2ccccc2)cc1,9.08% (inactive)

row,SMILES,inhibition
1,NC1=NC(=O)/C(=C/C=C/c2cccs2)S1,18.7% (inactive)
2,COc1ccc(C(=O)Nc2c(N)nc(SCC(=O)NCC3CCCO3)[nH]c2=O)cc1 (configuration not stated),11.2% (inactive)
3,CCN(CC)C(=O)c1sc2nc(Cc3ccccc3)[nH]c(=O)c2c1C,4.02% (inactive)
4,CCN(CC)C(=O)c1sc2nc(-c3ccncc3)[nH]c(=O)c2c1C,-4.66% (inactive)
5,COc1ccc(-n2c(O)c(/C=C3\C=Nc4ccc(Br)cc43)c(=O)[nH]c2=O)c(OC)c1,-3.48% (inactive)
6,CCn1c(CSc2nnc(-c3ccc4c(c3)OCO4)o2)nc2cc(S(=O)(=O)N(C)C)ccc21,-2.02% (inactive)
7,O=C(c1cc(-c2cccc(Cl)c2)nc2ccccc12)N1CCCC1,4.01% (inactive)
8,COc1ccc(OC)c(C2CC(c3c(-c4ccccc4)c4cc(Cl)ccc4[nH]c3=O)=NN2S(C)(=O)=O)c1 (configuration not stated),44.4% (inactive)
9,COc1ccc(C2CC(c3c(-c4ccccc4)c4cc(Cl)ccc4[nH]c3=O)=NN2S(C)(=O)=O)cc1OC (configuration not stated),7.95% (inactive)
10,O=C(NCc1cccnc1)c1noc2c1CCCC2,-1.71% (inactive)
11,CCOC(=O)c1nsnc1NCCCl,4.35% (inactive)
12,C/C(=N\Nc1ccc(S(=O)(=O)N2CCCCC2)cn1)c1ccc(O)cc1,-0.43% (inactive)
13,COc1cccc(/C(C)=N/Nc2ccc(S(=O)(=O)N3CCCCC3)cn2)c1,-2.89% (inactive)
14,CC(=O)Nc1ccc(S(=O)(=O)Nc2ccccc2N2CCOCC2)cc1,5.3% (inactive)
15,CCCCN(C)CCCNC(=O)c1cn(CC)c2ccc(S(=O)(=O)N3CCOCC3)cc2c1=O,3.29% (inactive)
16,CCCN(CCC)CCCNC(=O)c1cn(CC)c2ccc(S(=O)(=O)N3CCOCC3)cc2c1=O,3.73% (inactive)
17,Cc1ccc(S(=O)(=O)n2nc(OC(=O)c3ccccc3F)cc2N)cc1,1.24% (inactive)
18,O=c1[nH]nnc2sc3c(c12)CCCC3,1.62% (inactive)
19,COc1cc(NS(=O)(=O)c2ccc(NC(=S)NC(=O)c3sc4ccccc4c3Cl)cc2)nc(OC)n1,-0.21% (inactive)
20,COc1ccc(C(=O)C2CCN(CC(=O)Nc3ccc(C)cc3)CC2)cc1,8.88% (inactive)
21,Cc1ccc(-c2csc(NC(=O)CN3CCC(C(N)=O)CC3)n2)cc1,2.15% (inactive)
22,O=c1c(O)c(-c2ccc3c(c2)OCO3)oc2ccccc12,35.4% (inactive)
23,Cc1ccc(-c2oc3ccccc3c(=O)c2O)cc1,27.6% (inactive)
